Results on six compounds are retold here after PubChem BioAssay (EPA / NIEHS).

Read-out in experiment [1]: Interleukin-8 (IL8), CXCL8 (gene 3576)
Kind of experiment: BSK_CASM3C_IL8: BioMAP Diversity Plus: CASM3C Assay for Interleukin-8 (IL8) Biomarker Activity (AID 2283042).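 Further: IL-8 protein level quantified by ELISA.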 To be noted: primary human coronary artery smooth muscle cells; actives raise or lower the signal.

Read-out in experiment [2]: Human Leukocyte Antigen - DR isotype (HLADR), HLA-DRA (gene 3122)
Briefly: BSK_CASM3C_HLADR: BioMAP Diversity Plus: CASM3C Assay for Human Leukocyte Antigen - DR isotype (HLADR) Biomarker Activity (AID 2283043).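 Further: cell-surface HLA-DR protein level quantified by ELISA.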 To be noted: primary human coronary artery smooth muscle cells; actives raise or lower the signal.

Read-out in experiment [3]: Macrophage colony-stimulating factor (MCSF), CSF1 (gene 1435)
Briefly: BSK_CASM3C_MCSF: BioMAP Diversity Plus: CASM3C Assay for Macrophage colony-stimulating factor (MCSF) Biomarker Activity (AID 2283044).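 Further: M-CSF protein amount quantified by ELISA after 24 h exposure.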 The conditions noted are these: primary human coronary artery smooth muscle cells; actives raise or lower the signal.

Read-out in experiment [4]: Low-density lipoprotein receptor (LDLR), LDLR (gene 3949)
Kind of experiment: BSK_CASM3C_LDLR: BioMAP Diversity Plus: CASM3C Assay for Low-density lipoprotein receptor (LDLR) Biomarker Activity (AID 2283045).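 Further: LDLR protein level on the cell surface quantified by ELISA.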 To be noted: primary human coronary artery smooth muscle cells; actives raise or lower the signal.

Read-out in experiment [5]: Monocyte Chemoattractant Protein-1 (MCP1), CCL2 (gene 6347)
Kind of experiment: BSK_CASM3C_MCP1: BioMAP Diversity Plus: CASM3C Assay for Monocyte Chemoattractant Protein-1 (MCP1) Biomarker Activity (AID 2283046).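 Further: MCP-1 level quantified by ELISA 24 h after dosing.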 To be noted: primary human coronary artery smooth muscle cells; actives raise or lower the signal.

The nature of experiment [6]: BSK_CASM3C_Proliferation: Cell Proliferation Assessment in the BioMAP Diversity Plus: CASM3C Assay (AID 2283047).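 Further: sulforhodamine B total protein stain as relative cell number at 560 nm; sub-confluent cells exposed 48 h before staining; fitted both ways against DMSO so gain or loss of cell number.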 The conditions noted are these: primary human coronary artery smooth muscle cells.
Read-out in experiment [7]: Monokine induced gamma interferon (MIG), CXCL9 (gene 4283)
Kind of experiment: BSK_CASM3C_MIG: BioMAP Diversity Plus: CASM3C Assay for Monokine induced gamma interferon (MIG) Biomarker Activity (AID 2283048).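 Further: MIG protein level measured by ELISA.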 To be noted: primary human coronary artery smooth muscle cells; actives raise or lower the signal.

Read-out in experiment [8]: serum amyloid A (SAA), SAA1 (gene 6288)
Kind of experiment: BSK_CASM3C_SAA: BioMAP Diversity Plus: CASM3C Assay for serum amyloid A (SAA) Biomarker Activity (AID 2283049).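 Further: SAA protein level quantified by ELISA.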 The conditions noted are these: primary human coronary artery smooth muscle cells; actives raise or lower the signal.

Experiment [9] can be described thus: BSK_CASM3C_SRB: Viability Assessment in the BioMAP Diversity Plus: CASM3C Assay (AID 2283050).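 Further: total protein by SRB staining as cytotoxicity measure in parallel cultures; cells exposed to compound for 24 h.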 The conditions noted are these: primary human coronary artery smooth muscle cells.
Read-out in experiment [10]: Thrombomodulin, THBD (gene 7056)
Briefly: BSK_CASM3C_Thrombomodulin: BioMAP Diversity Plus: CASM3C Assay for Thrombomodulin Biomarker Activity (AID 2283051).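 Further: thrombomodulin protein level measured by ELISA 24 h after dosing.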 The conditions noted are these: primary human coronary artery smooth muscle cells; actives raise or lower the signal.

Read-out in experiment [11]: Tissue Factor, F3 (gene 2152)
Kind of experiment: BSK_CASM3C_TissueFactor: BioMAP Diversity Plus: CASM3C Assay for Tissue Factor Biomarker Activity (AID 2283052).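 Further: cell surface tissue factor protein level read by ELISA.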 The conditions noted are these: primary human coronary artery smooth muscle cells; actives raise or lower the signal.

Read-out in experiment [12]: Interferon-gamma inducible Protein 10 (IP10), CXCL10 (gene 3627)
Briefly: BSK_hDFCGF_IP10: BioMAP Diversity Plus: hDFCGF Assay for Interferon-gamma inducible Protein 10 (IP10) Biomarker Activity (AID 2283053). The conditions noted are these: primary human foreskin fibroblasts; actives raise or lower the signal. The gist of the method: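 ELISA read-out of IP-10 (CXCL10) from primary human skin fibroblasts, 24 h after compound addition. Gain or loss of signal versus DMSO baseline, bidirectional curve fitting.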

Read-out in experiment [13]: Urokinase-type plasminogen activator receptor (uPAR), PLAUR (gene 5329)
Kind of experiment: BSK_CASM3C_uPAR: BioMAP Diversity Plus: CASM3C Assay for Urokinase-type plasminogen activator receptor (uPAR) Biomarker Activity (AID 2283054).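 Further: cell-surface uPAR protein level quantified by ELISA.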 The conditions noted are these: primary human coronary artery smooth muscle cells; actives raise or lower the signal.

Read-out in experiment [14]: Vascular cell adhesion molecule 1 (VCAM1), VCAM1 (gene 7412)
Briefly: BSK_CASM3C_VCAM1: BioMAP Diversity Plus: CASM3C Assay for Vascular cell adhesion molecule 1 (VCAM1) Biomarker Activity (AID 2283055).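 Further: VCAM-1 protein level quantified by ELISA on the cells.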 To be noted: primary human coronary artery smooth muscle cells; actives raise or lower the signal.

Read-out in experiment [15]: Collagen III, COL3A1 (gene 1281)
Kind of experiment: BSK_hDFCGF_CollagenIII: BioMAP Diversity Plus: hDFCGF Assay for Collagen III Biomarker Activity (AID 2283056). To be noted: primary human foreskin fibroblasts; actives raise or lower the signal. The gist of the method:
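ELISA read-out of collagen III from human skin fibroblast cultures sampled 24 h post-dosing. Values were derived by bidirectional fitting relative to the DMSO vehicle control.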

Read-out in experiment [16]: Epidermal growth factor receptor (EGFR), EGFR (gene 1956)
Briefly: BSK_hDFCGF_EGFR: BioMAP Diversity Plus: hDFCGF Assay for Epidermal growth factor receptor (EGFR) Biomarker Activity (AID 2283057). To be noted: primary human foreskin fibroblasts; actives raise or lower the signal. The gist of the method:
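ELISA readout of EGFR on human dermal fibroblasts (primary foreskin cells), 24 h post-dosing; bidirectional curve fit vs DMSO baseline, gain or loss of signal scored.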

Experiment [17] is described as follows: BSK_hDFCGF_Proliferation: Cell Proliferation Assessment in the BioMAP Diversity Plus: hDFCGF Assay (AID 2283059).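 Further: curves fitted for both rise and fall of signal versus DMSO baseline.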 The conditions noted are these: primary human foreskin fibroblasts. The method, boiled down: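 Primary human foreskin fibroblasts, sub-confluent; […]; 10% TCA fix, 0.1% SRB stain, A560 total protein. Gain/loss fitted bidirectionally vs DMSO control.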

Read-out in experiment [18]: Macrophage colony-stimulating factor (MCSF), CSF1 (gene 1435)
Briefly: BSK_hDFCGF_MCSF: BioMAP Diversity Plus: hDFCGF Assay for Macrophage colony-stimulating factor (MCSF) Biomarker Activity (AID 2283060). To be noted: primary human foreskin fibroblasts; actives raise or lower the signal. The gist of the method:
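Primary human foreskin fibroblasts dosed with chemical; 24 h later, M-CSF quantified by ELISA; curves fitted in both directions vs DMSO negative control.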

Experiment [19] can be described thus: BSK_hDFCGF_SRB: Viability Assessment in the BioMAP Diversity Plus: hDFCGF Assay (AID 2283061).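 Further: cells exposed to compound for 24 h before the read.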 The conditions noted are these: primary human foreskin fibroblasts. The method, boiled down: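 Readout is SRB absorbance at 560 nm, reflecting total protein in parallel cultures of human foreskin fibroblasts harvested 24 h after chemical dosing. Activity was fitted bidirectionally relative to DMSO.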

Activity calls are given as the source filed them. How the source made its calls: active means hit-call score of the fitted dose curve at least 0.9, where 1 is the maximum; inactive means score below 0.9.

In general, AC50 refers to the midpoint of the concentration-response curve, whichever way the signal moves.

`O=C1c2ccccc2C(=O)N1CCc1noc(-c2ccc(CN3CCCCCC3)s2)n1`: the result in [1], in experiment [2], in experiment [3], in [5], in [6] and in experiment [7] was inactive. Further, the result in [8], in [9], in experiment [10], in experiment [11], in [12] and in [13] was inactive. Also, the result in experiment [14], in experiment [15], in experiment [16], in experiment [17], in experiment [18] and in [19] was inactive. Also, the AC50 in experiment [4] was 27.1 µM (active).
For `Cc1ccc2oc(CN(Cc3ccccc3)C(=O)Nc3c(F)cc(F)cc3F)c(-c3ccc(Cl)cc3)c2c1`, the result in [1], in [2], in experiment [3], in experiment [4], in [5] and in [6] was inactive. Further, the result in experiment [7], in [8], in experiment [9], in [10], in experiment [11] and in experiment [13] was inactive. Further, the result in [14], in [15], in experiment [16] and in experiment [19] was inactive. Besides, the AC50 in [12] was 5.68 µM (active).
`c1ccc2ccccc2c1`: the result in experiment [1], in [2], in experiment [3], in [4], in experiment [5] and in experiment [6] was inactive. Moreover, the outcome in [7], in experiment [8], in experiment [9], in experiment [10], in experiment [11] and in experiment [12] was inactive. Moreover, the outcome in experiment [13], in experiment [14], in experiment [15], in experiment [16], in experiment [17] and in [18] was inactive. Also, the result in experiment [19] was inactive.
On to `O=C(O)c1ccccc1-n1cc(C(=O)O)c(=O)c2cc(Nc3c(F)cc(F)cc3Cl)c(Cl)cc21`, for which the result in experiment [1], in experiment [2], in experiment [3], in [4], in [5] and in [6] was inactive. Moreover, the outcome in experiment [7], in [8], in experiment [9], in experiment [10], in [11] and in experiment [12] was inactive. Further, the result in [13], in experiment [14], in experiment [15], in [16], in [17] and in [18] was inactive. In addition, the result in experiment [19] was inactive.
Turning to `CO[C@H]1/C=C/O[C@@]2(C)Oc3c(C)c(O)c4c(O)c(c(/C=N/N5CCN(C)CC5)c(O)c4c3C2=O)NC(=O)/C(C)=C\C=C\[C@H](C)[C@H](O)[C@@H](C)[C@@H](O)[C@@H](C)[C@H](OC(C)=O)[C@@H]1C`, the result in experiment [1], in experiment [2], in experiment [3], in experiment [4], in [5] and in experiment [7] was inactive. In addition, the result in experiment [8], in [9], in experiment [10], in experiment [11], in [12] and in experiment [13] was inactive. Moreover, the result in experiment [14], in experiment [15], in [16], in experiment [18] and in experiment [19] was inactive. The AC50 in experiment [6] was 4.51 µM (active); in experiment [17] it was 19.4 µM (active).
As to `CCN(Cc1cccc(S(=O)(=O)O)c1)c1ccc(C(=C2C=CC(=[N+](CC)Cc3cccc(S(=O)(=O)O)c3)C=C2)c2ccccc2S(=O)(=O)[O-])cc1`, the outcome in experiment [1], in experiment [2], in experiment [3], in [4], in experiment [5] and in experiment [6] was inactive. Moreover, the result in experiment [7], in experiment [8], in experiment [9], in [10], in experiment [11] and in [13] was inactive. Moreover, the outcome in [14], in [15], in experiment [16], in experiment [17] and in [19] was inactive. In addition, the AC50 in experiment [12] is 18.8 µM (active).
